Assay results reported in PubChem BioAssay.
Potency and affinity values are given separately. Results filed as inconclusive are left out. Activity calls are given as the source filed them.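 How the source made its calls, unless noted: active means signal-lowering compounds whose fitted half-maximal concentration is at or below twice the top tested dose in every run; inconclusive means runs disagree, flat 30 to 70% inhibition, or poor curve fit; inactive means the rest.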

What was measured:
[1] = RMG-1 ovarian cancer cell viability loss – cherry-pick, dose response (AID 687029;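 active means signal drop whose fitted half-maximal concentration is at most twice the top valid dose, in every test run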;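 further: cells exposed to compound for 96 hours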)
[2] = IOSE-T80 viability loss, PAX8-independent line – cell-based, cherry-pick, selectivity assay for PAX8 inhibitor project, dose response (AID 687032;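 active means fitted half-maximal concentration for viability loss no higher than twice the top valid dose, in every repeat run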;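 further: cells exposed to compound for 96 h before reading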)
[3] = CMV-driven luciferase expression suppression in HEK293 – cell-based, luminescence, dry powder, counter-screen for Pax8 inhibitor project, dose response (AID 743020);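 further: HEK293 cells stably expressing the CMV luciferase reporter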
[4] = general cell-killing toxicity readout – plate reader, dry powder samples, cytotoxicity control for PAX8 inhibitor project, dose response (AID 743021; call rule not given here)

Measured: outcome

C=C(C)C(=O)OC1(C(F)(F)F)Oc2cc(C)ccc2NC1=O (configuration not stated)
inactive: [1] | [2] | [3] | [4]

CC[C@@]1(O)C(=O)OCc2c1cc1n(c2=O)Cc2cc3c(CN(C)C)c(O)ccc3nc2-1
inactive: [1] | [2] | [3] | [4]

CC(=O)NC(CCc1ccc(Cl)c(Cl)c1)c1cccc(O)c(=O)c1 (configuration not stated)
inactive: [1] | [2] | [3] | [4]

C[C@@H]1CCCCO[C@H](CN(C)Cc2ccncc2)[C@H](C)CN([C@@H](C)CO)C(=O)c2cc(NC(=O)NC3CCCCC3)ccc2O1
inactive: [1] | [2] | [3] | [4]

COc1ccc(C(=O)N/N=C/c2ccc(OC)c(CN3CCN(c4ccc(F)cc4)CC3)c2)cc1
inactive: [1] | [2] | [3] | [4]

O=C(CCCN1C(=O)/C(=C/c2cccc(Br)c2)SC1=S)Nc1cccnc1
inactive: [1] | [2] | [3] | [4]

C#CCN(C[C@H]1[C@H](OC(=O)Nc2c(C)noc2C)[C@H](OC(=O)Nc2c(C)noc2C)C[C@@H](C(=O)OC)[C@H]1C(=O)OC)S(=O)(=O)c1ccc(C)cc1
inactive: [1] | [2] | [3] | [4]

CCC(=O)Oc1ccc2c(C)cc(=O)oc2c1C(=O)c1ccccc1
inactive: [1] | [2] | [3] | [4]

O=S(=O)(/C(=C/c1ccc(C(F)(F)F)cc1)c1nc2ccccc2[nH]1)c1ccccc1
inactive: [1] | [2] | [3] | [4]

C=CCC[C@H](Cc1ccc(F)cc1)C(=O)OC[C@H](Cc1c[nH]c2ccccc12)NC(=O)[C@H](CC=C)CC(=O)N(CCO)Cc1ccccc1
inactive: [1] | [2] | [3] | [4]

C=CC(=O)N1C/C(=C/c2ccc(Cl)cc2)C(=O)/C(=C\c2ccc(Cl)cc2)C1
inactive: [1] | [2] | [3] | [4]

Cn1c(CCN2CCN(c3ccccn3)CC2)nc2cc(NS(=O)(=O)c3ccc(Cl)cc3)ccc21
inactive: [1] | [2] | [3] | [4]

CCN(CC)CC(C)(C)C(=O)/C=C/c1ccc(/C=C/C(=O)C(C)(C)CN(CC)CC)cc1
inactive: [1] | [2] | [3] | [4]

COc1ccc(COC(=O)c2cc([N+](=O)[O-])ccc2N2CCOCC2)cc1F
inactive: [1] | [2] | [3] | [4]

O=C(c1nnsc1S(=O)(=O)c1ccc(Cl)cc1)N1CCOCC1
inactive: [1] | [2] | [3] | [4]

O=C(N/N=C/c1ccsc1)c1cc(-c2cccs2)nc2ccccc12
inactive: [1] | [2] | [3] | [4]

COc1cccc(/C=C2\SC(=S)N(CCC(=O)NCCc3ccc(O)cc3)C2=O)c1
inactive: [1] | [2] | [3] | [4]

COc1ccc(O)c(/C=N/NC(=O)c2ccc(N3CCCC3=O)cc2)c1
inactive: [1] | [2] | [3] | [4]

COc1cc(/C=N/NC(=O)c2ccc(CN3C(=O)c4cccc5cccc3c45)cc2)cc(OC)c1O
inactive: [1] | [2] | [3] | [4]

CC(C)OCCCNC(=O)c1cccc(NC(=O)c2ccccc2)c1
inactive: [1] | [2] | [3] | [4]

CCO[C@H]1OC(C(=O)N2CCN(Cc3ccccc3)CC2)=C[C@@H](c2ccc(C(F)(F)F)cc2)[C@@H]1CCCO
inactive: [1] | [2] | [3] | [4]

COC(=O)C12OCC34C(CC5C(C)=C(O)C(=O)CC5(C)C3C(O)C1O)OC(=O)C(OC(=O)C=C(C)C)C24 (configuration not stated)
inactive: [1] | [2] | [3] | [4]

NC(=O)[C@H]1CC2(CC(c3cccc(NC(=O)COc4ccc(Cl)cc4)c3)=NO2)CN1C(=O)C(c1ccccc1)c1ccccc1 (some centres not stated)
inactive: [1] | [2] | [3] | [4]

O=C(NC1CC1)c1ccc2c(c1)C1C3CCC(C3)C1C(c1ccccc1)N2 (configuration not stated)
inactive: [1] | [2] | [3] | [4]

COc1ccc(S(=O)(=O)Nc2ccc3c(c2)C(=O)N([C@H](C)CO)C[C@H](C)[C@@H](CN(C)S(=O)(=O)c2ccc(C)cc2)OCCCC[C@H](C)O3)cc1
inactive: [1] | [2] | [3] | [4]

COc1ccc(NS(=O)(=O)c2ccc(N3CCCC3)c(NC(=S)Nc3ccc(SC(F)F)cc3)c2)cc1
inactive: [1] | [2] | [3] | [4]

Cc1ccc(S(=O)(=O)N2CCCCC2)cc1NC(=O)Cc1c[nH]c2ccccc12
inactive: [1] | [2] | [3] | [4]

Cc1noc(/C=C/c2ccco2)c1S(=O)(=O)N1CCC(C(=O)NC(C)c2ccccc2)CC1 (configuration not stated)
inactive: [1] | [2] | [3] | [4]

Cc1ccc(NC(=O)c2ccc([N+](=O)[O-])s2)cc1S(=O)(=O)N1CCOCC1
inactive: [1] | [2] | [3] | [4]

O=C(NC1CCCCC1)C(c1cccs1)N(C(=O)Cc1c[nH]c2ccccc12)c1ccc(F)cc1 (configuration not stated)
inactive: [1] | [2] | [3] | [4]

O=C1c2ccccc2C(=O)c2[nH]c(=O)[nH]c21
inactive: [1] | [2] | [3] | [4]

O=C(Nc1cccc(NC(=O)c2ccccc2Cl)c1)c1ccc([N+](=O)[O-])o1
inactive: [1] | [2] | [3] | [4]

COc1ccc(Br)cc1/C=C/C(=O)c1ccc(NC(C)=O)cc1
inactive: [1] | [2] | [3] | [4]

O=C(NCc1cccnc1)/C(=C\c1ccc(-c2ccc(Cl)c(Cl)c2)o1)S(=O)(=O)c1ccccc1
inactive: [1] | [2] | [3] | [4]

CC1=C(C(=O)OC2CCCCC2)C(c2cccnc2)n2ncnc2N1 (configuration not stated)
inactive: [1] | [2] | [3] | [4]

Cc1ccc(-c2cn3cc(C)ccc3n2)cc1
inactive: [1] | [2] | [3] | [4]

COc1ccccc1N1CCN(Cc2cc(Br)c(O)c3ncccc23)CC1
inactive: [1] | [2] | [3] | [4]

O=C(CCc1ccc(S(=O)(=O)NCc2ccccc2)cc1)NCc1ccco1
inactive: [1] | [2] | [3] | [4]

O=C(CN1C(=O)c2ccccc2S1(=O)=O)N1CCc2ccccc21
inactive: [1] | [2] | [3] | [4]

O=C(OCC(=O)N1CCN(C(=O)c2ccco2)CC1)c1cccc(S(=O)(=O)N2CCc3ccccc32)c1
inactive: [1] | [2] | [3] | [4]

C[C@H](O)C#Cc1ccc2c(c1)O[C@H](CN(C)Cc1ccc(-c3ccccc3)cc1)[C@@H](C)CN([C@@H](C)CO)S2(=O)=O
inactive: [1] | [2] | [3] | [4]

O=C(Nc1cccc(Cl)c1)Nc1csc([N+](=O)[O-])c1
inactive: [1] | [2] | [3] | [4]

C[C@H](CO)N1C[C@H](C)[C@@H](CN(C)Cc2ccccc2)OCCCC[C@H](C)Oc2ccc(NC(=O)Nc3ccc(C(F)(F)F)cc3)cc2C1=O
inactive: [1] | [2] | [3] | [4]

O=C(Nc1ccc([N+](=O)[O-])cn1)c1cc(-c2cccc(Br)c2)nc2ccccc12
inactive: [1] | [2] | [3] | [4]

CCN(CC)c1ccc(C(NC(=O)C(C)C)c2ccc3cccnc3c2O)cc1 (configuration not stated)
inactive: [1] | [2] | [3] | [4]

O=C(Nc1cccc(F)c1)N1CCCCN2[C@@H](CO)[C@H](c3ccc(C#Cc4ccccc4)cc3)[C@@H]2C1
inactive: [1] | [2] | [3] | [4]

CN(CCc1cn[nH]c1)Cc1nc(C(c2ccccc2)c2ccccc2)no1
inactive: [1] | [2] | [3] | [4]

Nc1ncnc2c(C3OC(CO)C(O)C3O)scc12 (configuration not stated)
inactive: [1] | [2] | [3] | [4]

C[C@@H]1CCCCO[C@@H](CN(C)Cc2ccc(Cl)c(Cl)c2)[C@H](C)CN([C@@H](C)CO)C(=O)c2cc(NC(=O)CCC(F)(F)F)ccc2O1
inactive: [1] | [2] | [3] | [4]

CCCN(CCC)Cc1c(C(=O)N/N=C/C(C)=C\c2ccco2)nnn1-c1nonc1N
inactive: [1] | [2] | [3] | [4]

O=C1c2c(O)ccc(O)c2C(=O)c2c(NCCNCCO)ccc(NCCNCCO)c21
inactive: [1] | [2] | [3] | [4]

CN(Cc1ccccc1)N=Nc1nc[nH]c1C(N)=O
inactive: [1] | [2] | [3] | [4]

O=C1C=CC(=C(c2ccc(O)cc2)c2ccc(O)cc2)C=C1
inactive: [1] | [2] | [3] | [4]

O=C(Nc1cccc(C2=NCCN2)c1)Nc1cccc(C2=NCCN2)c1
inactive: [1] | [2] | [3] | [4]

O=C(N/N=C/c1ccc(Cl)c([N+](=O)[O-])c1)c1cc(-c2ccc3c4c(cccc24)CC3)n[nH]1
inactive: [1] | [2] | [3] | [4]

Cc1ccc2c(c1C)-c1c(ccc(C)c1C)C(=O)C2=O
inactive: [1] | [2] | [3] | [4]

Cc1cccc(NCc2ccc(O)c3ncccc23)c1C
inactive: [1] | [2] | [3] | [4]

FC(F)(F)c1nnc2c(Sc3ccccc3)nc3ccc(Cl)cc3n12
inactive: [1] | [2] | [3] | [4]

CCN(c1nc(N)c(C(=O)N=C(N)N)nc1Cl)C(C)C
inactive: [1] | [2] | [3] | [4]

C=C1C(=O)[C@@]23[C@H](O)C[C@@H]4C(C)(C)CC[C@H](O)[C@@]4(C)[C@@H]2CC[C@@H]1[C@H]3O
inactive: [1] | [2] | [3] | [4]

COc1cc(Cl)c(NC2=CC(=O)C(=O)c3ccccc32)c(OC)c1
inactive: [1] | [2] | [3] | [4]

CCSc1nc(-c2ccccc2)nc(C(Cl)Cl)n1
inactive: [1] | [2] | [3] | [4]

C=C1C2(C(=O)Nc3ccc(SC(F)F)cc3)CCC(C2)C1(C)C (configuration not stated)
inactive: [1] | [2] | [3] | [4]
